Laboratory results published in PubChem BioAssay (NCATS).
Values joined by “and” are separate entries in the source; they are usually repeats but may differ in a detail not shown here. Identical values can stand only once. Inconclusive results are not listed. Active and inactive are the calls of the source. Calls come from the whole dose curve; as a rule, active = well fitted curve in the direction sought with a large enough effect; inconclusive = small, poorly fitted or top-dose-only effect, or another doubt; inactive = no such curve, though single readings can be large or run the other way.

Experiment: qHTS Assay for Identifying Gametocytocidal Compounds (AID 743244);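 note: actives lower the fluorescent signal which means gametocytes are killed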
Settings: P. falciparum 3D7 stage III-V gametocytes, alamarBlue, 72 h; max response: stronger effect = lower value
How it was run: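 Late gametocytes (III–V), P. falciparum 3D7; 72 h drug, then 24 h alamarBlue; resazurin reduction read by fluorescence.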
% is set by controls: 0 for no effect and ±100 for the full control effect.

Row | SMILES | max response
1 | CC(=O)Nc1ccc(/C=N/NC(N)=S)cc1 | -6.31% (inactive) and 5.4% (inactive)
2 | Cc1c(Cl)cccc1Nc1ccccc1C(=O)O | -7.91% (inactive)
3 | CC1CC(OC(=O)C(O)c2ccccc2)CC(C)(C)N1C (stereo not drawn) | 12.1% (inactive) and 4.11% (inactive)
4 | O=C(O)CC(O)C(=O)O (stereo not drawn) | -0.517% (inactive)
5 | CCCCN(CCCC)CCCOC(=O)c1ccc(N)cc1 | 0.616% (inactive)
6 | NC(CSCC(=O)O)C(=O)O (stereo not drawn) | -8.42% (inactive)
7 | COc1cc(C(=O)N2CCOCC2)cc(OC)c1OC | -5.92% (inactive) and 13.8% (inactive)
8 | NS(=O)(=O)c1cc2c(cc1Cl)NC(CSCc1ccccc1)=NS2(=O)=O | -8.8% (inactive)
9 | CC(C)(C)C(=O)NCCCC(=O)O | 2.51% (inactive)
10 | COc1ccc(S(=O)(=O)Nc2nnc(CC(C)C)s2)cc1 | 7.52% (inactive) and 10.3% (inactive)
11 | NC1[C@H]2CN(c3nc4c(cc3F)c(=O)c(C(=O)O)cn4-c3ccc(F)cc3F)C[C@@H]12 (stereo partly drawn) | -0.422% (inactive)
12 | CN1[C@@H]2CC(OC(=O)[C@H](CO)c3ccccc3)C[C@H]1[C@@H]1O[C@@H]12 (stereo partly drawn) | 9.71% (inactive) and 1.92% (inactive)
13 | O=C1OC(OC(=O)c2cccnc2Nc2cccc(C(F)(F)F)c2)c2ccccc21 (stereo not drawn) | 9.12% (inactive)
14 | O=C(O)COc1nn(Cc2ccccc2)c2ccccc12 | 49.6% (inactive)
15 | C[C@H]1O[C@H](O[C@H]2[C@H](O)[C@@H](O)[C@@H](O[C@H]3[C@H](O)[C@@H](O)[C@H](O)O[C@@H]3CO)O[C@@H]2CO)[C@H](O)[C@@H](O)[C@@H]1N[C@H]1C=C(CO)[C@@H](O)[C@H](O)[C@H]1O | 2.05% (inactive)
16 | COc1ccc2[nH]c(S(=O)Cc3ncc(C)c(OC)c3C)nc2n1 (stereo not drawn) | -2.18% (inactive)
17 | CC1(C)OC(=O)NC1=O | 2.42% (inactive)
18 | CCC(=O)c1ccc(O)cc1 | -0.113% (inactive)
